{"source": "the supplement of paper PMC12067093", "about": "“Discovery and optimisation of a covalent ligand for TRIM25 and its application to targeted protein ubiquitination” (Chemical Science, 2025)", "molecular_target": "CLIC1_O00299_191_LHIVQVVCKK (UniProt O00299)", "assay": "probe-labelled cysteine peptide fold change vs DMSO (competition) (log2 fold change); higher = less target engagement (more negative = stronger competition)", "conditions": "THP-1, incubation time: 4 h", "note": "The full data set covers some 21,000 targets. This sample favours those with the largest changes.", "data": [{"compound": "CC1Cc2ccccc2N1C(=O)C1CCCN(C(=O)CCl)C1", "note": "(mixture of isomers) [TRIM25 ligand 11 (diastereomer mixture)];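 note: competitive chemoproteomic profiling in live THP-1 cells with an iodoacetamide desthiobiotin (IA-DTB) probe, comparing probe-labelled peptide intensities in compound-treated cells against DMSO-treated controls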", "values": [{"measurement": "probe-labelled cysteine peptide fold change", "setting": "10 µM", "result": -0.428}, {"measurement": "probe-labelled cysteine peptide fold change", "setting": "50 µM", "result": -0.575}]}]}
